Records with an inconclusive call do not appear. Entries that show only a call come without a potency. Unmarked numbers belong to inactive results. Active and inactive are the calls of the source. Calls come from the whole dose curve; as a rule, active = well fitted curve in the direction sought with a large enough effect; inconclusive = small, poorly fitted or top-dose-only effect, or another doubt; inactive = no such curve, though single readings can be large; an effect the other way counts as inactive or inconclusive.
Experiments:
[1] = biological target: Rap guanine nucleotide exchange factor 3 (Homo sapiens) (UniProt O95398); assay: Confirmatory qHTS for antagonist of cAMP-regulated guanine nucleotide exchange factor 3 (EPAC1) (AID 1645880); conditions: EPAC1 Rap1B-BODIPY-GDP exchange, fluorescence; activity, negative = inhibition: at 115 µM (top of the series); note: nearly all actives have a fitted effect of over 55% in size; note: potency is the fitted concentration of half-maximal effect
Method in brief: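 Released BODIPY-GDP fluoresces less than Rap1-bound BODIPY-GDP; the signal is followed at 480/540 nm at 5-min intervals over 30 min, after 5 min at room temperature. Reactions contain 100 nM EPAC1, 250 nM RAP1B-BODIPY-GDP and 50 uM GDP; results are normalized to ATA and DMSO.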

[2] = biological target: Rap guanine nucleotide exchange factor 3 (Homo sapiens) (UniProt O95398); assay: Confirmatory qHTS for agonist of cAMP-regulated guanine nucleotide exchange factor 3 (EPAC1) (AID 1645881); note: nearly all actives have a fitted effect of over 75% in size; note: potency is the fitted concentration of half-maximal effect;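 for activation: EPAC1 catalysed release of BODIPY-GDP from Rap1B seen as fluorescence loss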
[3] = biological target: Rap guanine nucleotide exchange factor 4 (Homo sapiens) (UniProt Q8WZA2); assay: Confirmatory qHTS for agonist of cAMP-regulated guanine nucleotide exchange factor 4 (EPAC2) (AID 1645884);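 note: nucleotide exchange releases bodipy-GDP from Rap1 and this lowers its fluorescence; nearly all actives have a fitted effect of over 65% in size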; note: potency is the fitted concentration of half-maximal effect
[4] = biological target: Rap guanine nucleotide exchange factor 3 (Homo sapiens) (UniProt O95398); assay: Counterscreen qHTS for antagonist of cAMP-regulated guanine nucleotide exchange factor 3 (EPAC1) (AID 1645888)
Method in brief: (§1)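 Rap1B-BODIPY-GDP 250 nM + GDP 50 uM; cpds 7-pt, final 9.74 nM–152 uM (activator mode) or from 7.32 nM upwards (inhibitor mode); RT; FI 480/540 nm at 5 and 30 min, then ± cAMP, reread.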

[5] = biological target: Rap guanine nucleotide exchange factor 3 (Homo sapiens) (UniProt O95398); assay: Counterscreen qHTS for agonist of cAMP-regulated guanine nucleotide exchange factor 3 (EPAC1) (AID 1645889); note: nearly all actives have a fitted effect of over 40% in size; note: potency is the fitted concentration of half-maximal effect
Method in brief: as §1

Sequence of Rap guanine nucleotide exchange factor 3 (Homo sapiens) (O95398 whole entry, looked up): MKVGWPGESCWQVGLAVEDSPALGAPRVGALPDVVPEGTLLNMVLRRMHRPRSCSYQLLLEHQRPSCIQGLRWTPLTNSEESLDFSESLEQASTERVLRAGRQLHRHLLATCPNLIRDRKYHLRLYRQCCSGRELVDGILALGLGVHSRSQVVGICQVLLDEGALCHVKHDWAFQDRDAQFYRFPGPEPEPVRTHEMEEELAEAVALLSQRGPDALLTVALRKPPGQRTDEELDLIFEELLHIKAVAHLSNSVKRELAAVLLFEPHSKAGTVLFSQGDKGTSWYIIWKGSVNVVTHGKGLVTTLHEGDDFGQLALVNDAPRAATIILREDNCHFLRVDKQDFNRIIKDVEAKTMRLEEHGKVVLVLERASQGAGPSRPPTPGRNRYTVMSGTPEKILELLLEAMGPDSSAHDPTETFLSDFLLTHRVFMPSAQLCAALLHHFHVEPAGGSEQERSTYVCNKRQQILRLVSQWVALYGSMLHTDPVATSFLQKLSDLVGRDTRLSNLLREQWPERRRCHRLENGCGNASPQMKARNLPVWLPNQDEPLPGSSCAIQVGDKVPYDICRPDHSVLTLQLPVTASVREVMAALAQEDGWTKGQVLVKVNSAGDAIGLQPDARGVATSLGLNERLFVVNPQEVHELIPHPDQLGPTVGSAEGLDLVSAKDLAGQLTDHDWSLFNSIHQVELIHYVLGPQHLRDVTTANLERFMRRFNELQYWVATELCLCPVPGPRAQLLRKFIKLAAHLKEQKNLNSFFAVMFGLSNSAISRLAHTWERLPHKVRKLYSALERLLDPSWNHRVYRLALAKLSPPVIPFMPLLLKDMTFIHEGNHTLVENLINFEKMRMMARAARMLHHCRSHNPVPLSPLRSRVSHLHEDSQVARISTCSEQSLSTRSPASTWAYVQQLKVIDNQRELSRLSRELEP
Sequence of Rap guanine nucleotide exchange factor 4 (Homo sapiens) (Q8WZA2 whole entry, looked up): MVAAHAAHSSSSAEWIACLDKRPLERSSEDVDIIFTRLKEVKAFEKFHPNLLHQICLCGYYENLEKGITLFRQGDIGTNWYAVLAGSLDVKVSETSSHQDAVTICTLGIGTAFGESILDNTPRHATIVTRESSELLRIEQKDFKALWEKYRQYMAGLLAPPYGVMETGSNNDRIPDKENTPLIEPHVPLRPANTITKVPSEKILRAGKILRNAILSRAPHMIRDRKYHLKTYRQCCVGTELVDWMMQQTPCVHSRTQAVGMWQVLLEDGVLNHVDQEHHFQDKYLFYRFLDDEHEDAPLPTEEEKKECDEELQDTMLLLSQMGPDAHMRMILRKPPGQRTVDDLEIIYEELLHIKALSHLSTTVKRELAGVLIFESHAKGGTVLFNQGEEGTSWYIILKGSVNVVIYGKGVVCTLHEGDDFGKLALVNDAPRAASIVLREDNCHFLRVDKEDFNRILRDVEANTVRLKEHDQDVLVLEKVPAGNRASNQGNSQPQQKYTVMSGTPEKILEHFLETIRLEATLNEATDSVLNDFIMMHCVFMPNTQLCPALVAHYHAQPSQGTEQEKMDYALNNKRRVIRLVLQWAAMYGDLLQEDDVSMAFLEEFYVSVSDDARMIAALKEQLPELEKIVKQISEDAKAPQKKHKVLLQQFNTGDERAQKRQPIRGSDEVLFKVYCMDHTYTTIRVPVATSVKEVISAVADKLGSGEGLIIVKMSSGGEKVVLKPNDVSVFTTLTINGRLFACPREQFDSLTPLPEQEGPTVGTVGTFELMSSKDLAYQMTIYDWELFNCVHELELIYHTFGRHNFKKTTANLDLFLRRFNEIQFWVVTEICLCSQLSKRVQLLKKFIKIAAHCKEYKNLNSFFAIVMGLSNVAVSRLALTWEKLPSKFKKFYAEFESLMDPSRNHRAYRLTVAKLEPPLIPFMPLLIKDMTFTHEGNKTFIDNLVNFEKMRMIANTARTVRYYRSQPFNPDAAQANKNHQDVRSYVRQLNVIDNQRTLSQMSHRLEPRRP

Compound	Potency [1]	Potency [2]	Potency [3]	Potency [4]	activation [3]	activity change, negative = inhibition [4]	activation [5]	Potency [5]
O=C(CN1C(=O)c2ccccc2C1=O)Nc1cc([N+](=O)[O-])ccc1O	inactive	inactive	inactive	inactive				
O=C1C(O)=CC(=C(c2ccccc2)c2ccccc2)c2ccccc21	inactive	inactive	inactive	inactive				
COc1ccccc1CN(C)CC(=O)Nc1ccccc1-c1ccccc1	inactive	inactive	inactive	inactive				
Cc1ccc(SCCSc2ncccn2)cc1	inactive	inactive			-2.5% [at 17.1 µM, percent relative to cAMP agonist control]	-17.4% [at 30.8 µM]	-4.72% [at 30.8 µM]	
O=C(Cc1c(Cl)cccc1Cl)Nc1ccc(S(=O)(=O)Nc2ncccn2)cc1	inactive	inactive	inactive	inactive				
Cc1ccc(S(=O)(=O)NN2C(=O)/C(=C/c3cccc(F)c3)SC2=S)cc1	23.9 µM (active)	inactive	inactive	inactive				inactive
O=C(/C=C/c1ccco1)NCC1OCCc2ccccc21 (configuration not stated)	19 µM (active)	inactive	inactive	inactive				
Cn1c(=O)c2c(nc(NCCc3ccccc3)n2CC(=O)NCCc2ccccc2)n(C)c1=O	inactive	inactive	inactive	inactive				inactive
CCN(CC(=O)Nc1ccc(NC(C)=O)cc1)C(=O)C1(c2ccc(Cl)cc2)CCC1	inactive	inactive	inactive	inactive				inactive
Cc1cc(C)nc(SCC(=O)c2ccc(F)c(C)c2)n1	inactive	inactive	inactive	inactive				
COc1cc(C(c2c(C(=O)O)[nH]c3ccccc23)c2c(C(=O)O)[nH]c3ccccc23)ccc1OCc1ccccc1	15.1 µM (active)	inactive	inactive	inactive				inactive
O=C(COc1ccccc1Cl)Nc1ccc(C(=O)c2ccc(C(=O)O)cc2)cc1	inactive	inactive	inactive	inactive				
Cc1cc2oc(=O)c(CC(=O)O)c(C)c2c2occ(C(C)(C)C)c12	inactive	inactive	inactive	inactive				
COc1ccc(NC(=O)c2cc(-c3ccco3)nc3ccccc23)cc1S(=O)(=O)N1CCOCC1	9.53 µM (active)	inactive	inactive	inactive				
CCc1nc2ccccc2c(C(=O)NCc2ccccc2)c1C	inactive	inactive	inactive	inactive				
O=C(Cn1cnc2c(nnn2Cc2ccccc2)c1=O)N1CCN(c2ccccc2)CC1	inactive	inactive	inactive	inactive				
CCC(=O)NC(c1cccs1)c1cc([N+](=O)[O-])c2cccnc2c1O (configuration not stated)	42.6 µM (active)	inactive	inactive	inactive				
COc1cc(/C=C2\C(=N)N3N=C(S(C)(=O)=O)SC3=NC2=O)ccc1OS(=O)(=O)c1ccc(C)cc1	60.1 µM (active)	inactive	inactive	inactive				
O=C(O)c1ccccc1NS(=O)(=O)c1ccc(N/N=C/c2cccc(O)c2O)c([N+](=O)[O-])c1	9.53 µM (active)	inactive	inactive	inactive				inactive
CCCCN(C(=O)c1ccc2c(c1)OCO2)c1ccccc1	inactive	inactive	inactive	inactive				
O=C(O)Cc1ccc(N=Nc2c(O)c(C(=O)O)cc3ccccc23)cc1	33.8 µM (active)	inactive	inactive	inactive				inactive
O=C(Nc1sc2c(c1C(=O)O)CCC2)c1ccccc1F	inactive	inactive	inactive	inactive				
CC#C[C@@H](CC)c1ccc2ccn(C)c2c1	inactive	inactive			5.93% [at 17.1 µM, percent relative to cAMP agonist control]	-25.8% [at 30.8 µM]		

Compound	Potency [1]	Potency [2]	Potency [3]	Potency [4]	activation [3]	activity change, negative = inhibition [4]	activation [5]	Potency [5]
COc1ccc(C(=O)N/N=C/c2ccc3cccc(OCc4ccccc4)c3n2)cc1	inactive	inactive	inactive	inactive				
COc1cc(/C=C2\COC/C(=C\c3ccc(O)c(OC)c3)C2=O)ccc1O	23.9 µM (active)	inactive	inactive	inactive				
COc1ccc2cc(/C=C3\SC(=S)NC3=O)c(N3CCOCC3)nc2c1	20 µM (active)	inactive			0.207% [at 17.1 µM, percent relative to cAMP agonist control]	3.21% [at 30.8 µM]		
Cc1ccc(N2CC(c3nc4ccccc4[nH]3)CC2=O)c(C)c1 (configuration not stated)	inactive	inactive	inactive	inactive				
O=c1ccc(-c2ccccc2)nn1Cc1ccc(Cl)cc1	inactive	inactive	inactive	inactive				inactive
CCSc1nc(C)cc(C)c1S(=O)(=O)c1ccccc1C	inactive	inactive			3.71% [at 17.1 µM, percent relative to cAMP agonist control]	8% [at 30.8 µM]		
O=C1/C(=C\c2ccc(Br)cc2)SC(=S)N1NS(=O)(=O)c1ccccc1	11.2 µM (active)	inactive			10.7% [at 17.1 µM, percent relative to cAMP agonist control]	6.09% [at 30.8 µM]		
CCOc1ccc(C(=O)NCC(=O)Nc2ncccc2C)cc1OCC	inactive	inactive	inactive	inactive				inactive
CCc1nc2c(OCc3ccc(C(F)(F)F)cc3)cccn2c1N(C)C(=O)c1ccc(OC)cc1	inactive	inactive			16% [at 17.1 µM, percent relative to cAMP agonist control]	-20.8% [at 30.8 µM]		
O=C(CS(=O)(=O)c1ccccc1)c1cc2cc(F)ccc2oc1=O	75.7 µM (active)	inactive	inactive	inactive				inactive
CC(=O)OC1CSC2c3ccccc3C(=O)N2Cc2sccc21 (configuration not stated)	inactive	inactive	inactive	inactive				inactive
CCOC(=O)CSc1nc2c(c(=O)n(C)c(=O)n2C)n1Cc1ccccc1F	inactive	inactive	inactive	inactive				inactive
COCc1cc(C)nc(SCC(=O)c2ccc(O)c(O)c2)c1C#N	37.9 µM (active)	inactive	inactive	inactive				inactive
Nc1nnc(CC(=O)N/N=C/c2cc([N+](=O)[O-])cc(Br)c2O)s1	10.7 µM (active)	inactive	inactive	inactive				inactive
COc1ccccc1Oc1ncnc2c1oc1ccccc12	inactive	inactive			-4.43% [at 17.1 µM, percent relative to cAMP agonist control]	7.03% [at 30.8 µM]	5.04% [at 30.8 µM]	
Cc1cc(=O)oc2cc(NC(=O)C(C)Oc3ccccc3)ccc12 (configuration not stated)	inactive	inactive	inactive	inactive				inactive
O=C(Nc1ccc2nc3n(c(=O)c2c1)CCCCC3)c1c(F)ccc([N+](=O)[O-])c1F	15.1 µM (active)	inactive	inactive	inactive				inactive
C=CCn1c(Cc2ccccc2)nc2c(cnn2-c2ccccc2)c1=O	inactive	inactive	inactive	inactive				inactive
Cc1cc(C)c(S(=O)(=O)N2CCCC2)c(C)c1	inactive	inactive	inactive	inactive				inactive
O=C(O)c1ccccc1-c1ccccc1C(=O)Nc1ccc2c(c1)oc(=O)c1ccccc12	75.7 µM (active)	inactive	inactive	inactive				inactive
Clc1cccc(-c2ccc3nccn3c2)c1Cl	inactive	inactive	inactive	inactive				inactive
Cc1cc(C)c(S(=O)(=O)c2ccccc2C)c(SCC(C)C)n1	inactive	inactive			10.6% [at 17.1 µM, percent relative to cAMP agonist control]	-9.64% [at 30.8 µM]	-2.44% [at 30.8 µM]	
Cc1ccc(S(=O)(=O)N2[C@@H](c3cccc(Cl)c3)C(C(=O)O)=CC[C@H]2c2ccc(Cl)c(Cl)c2)cc1	67.5 µM (active)	inactive	inactive	inactive				inactive

Compound	Potency [1]	Potency [2]	Potency [3]	Potency [4]	activation [3]	activity change, negative = inhibition [4]	activation [5]	Potency [5]
O=S(=O)(Nc1ccc(C(O)(C(F)(F)F)C(F)(F)F)cc1)c1ccc(Cl)c2nonc12	42.6 µM (active)	inactive	inactive	inactive				inactive
Cc1c(Cl)cccc1NC(=O)Nc1cccnc1	inactive	inactive	inactive	inactive				inactive
O=C1c2ccccc2C(Nc2cccnc2)N1Cc1ccccc1Cl (configuration not stated)	inactive	inactive	inactive	inactive				inactive
O=C(CN1CCCC1)Nc1ccccc1Sc1ccc(Cl)cc1	inactive	inactive	inactive	inactive				inactive
CC(=O)OCCNc1cc(N2CCN(C)CC2)c2noc3c2c1C(=O)c1ccccc1-3	inactive	inactive	inactive	inactive				inactive
Cc1cc(C(=O)N/N=C/c2ccc(O)c([N+](=O)[O-])c2)c(C)n1-c1ccc(F)cc1	42.6 µM (active)	inactive	inactive	inactive				inactive
O=C(O)C1=CC[C@@H](c2ccc(Cl)cc2)N(S(=O)(=O)c2ccc(Cl)cc2)[C@H]1c1ccc(Br)cc1	75.7 µM (active)	inactive	inactive	inactive				inactive
COC(=O)C1=CN(Cc2cccs2)C=C(C(=O)OC)C1c1cccc(Cl)c1	inactive	inactive			2.31% [at 17.1 µM, percent relative to cAMP agonist control]	-4.15% [at 30.8 µM]	24.6% [at 30.8 µM]	
COc1ccc(C(=O)c2ccc(Cl)cc2)c(OC)c1OC	inactive	inactive			6.47% [at 17.1 µM, percent relative to cAMP agonist control]	-1.07% [at 30.8 µM]	6.99% [at 30.8 µM]	
OC[C@@H]1[C@@H](c2ccc(F)cc2)C(c2cccc(Cl)c2)=NN1c1ccccc1	inactive	inactive	inactive	inactive				12.6 µM (active)
O=C(O)CN1C(=O)/C(=C\c2cc(Br)ccc2OCc2ccccc2Cl)SC1=S	33.8 µM (active)	inactive	inactive	inactive				inactive
COc1cc(/C=C2\SC(=S)N(NC(=O)c3ccc(O)cc3)C2=O)ccc1O	75.7 µM (active)	inactive	inactive	inactive				inactive
Cc1ccc(N(C(=O)c2ccccc2Cl)C2=NC(C)CS2)c(C)c1 (configuration not stated)	inactive	inactive			5.24% [at 17.1 µM, percent relative to cAMP agonist control]	-24.5% [at 30.8 µM]	26.9% [at 30.8 µM]	
O=C(N/N=C/c1c(O)n(-c2ccccc2Cl)c(=O)c2ccccc12)C1COc2ccccc2O1 (configuration not stated)	42.6 µM (active)	inactive	inactive	inactive				inactive
Cc1ccc([C@H]2C(C(=O)O)=CC[C@@H](c3ccc(C(C)C)cc3)N2S(=O)(=O)c2ccc(C)cc2)cc1	75.7 µM (active)	inactive	inactive	inactive				inactive
Cc1ccc(NS(=O)(=O)c2cccs2)cc1S(=O)(=O)N1CCCCCC1	inactive	inactive	inactive	inactive				inactive
CC(C1CC1)N(C(=O)NC1CCS(=O)(=O)C1)c1ccccc1 (configuration not stated)	inactive	inactive	inactive	inactive				inactive
COc1ccc2nc(N3C(=O)C(O)=C(C(=O)c4ccco4)C3c3ccc(C)o3)sc2c1 (configuration not stated)	26.9 µM (active)	inactive	inactive	inactive				inactive
CC(=NNC(=O)c1ccncc1)c1ccc2ccccc2c1O	inactive	100 µM (active)	112 µM (active)	inactive				39.8 µM (active)
O=C(/C=C/c1ccco1)N1CCCC(c2ccccc2)C1 (configuration not stated)	67.5 µM (active)	inactive	inactive	inactive				inactive
COc1ccc([C@H]2CC(=O)C=C(c3cc(OC)ccc3OC)C2)cc1	inactive	inactive	inactive	inactive				inactive

From PubChem BioAssay (NCATS)
